Compound activity as filed in PubChem BioAssay.
A selection: hits, their analogues and other compounds. The true share with any hit is near 2.3%.
Akt phos inh – Akt phosphorylation inhibition | Neuro2A IGF-stimulated pAkt S473 HTRF, 20 min; hits give low values | activity change, % for hits at 50 µM | 360,000 compounds, 0.32% hits; in the data active means activity change below about -80%; inconclusive means mostly about -51% to -80%
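Single-point screen (50 µM final compound) in Neuro2A cells stimulated 20 min with 6 nM IGF at 37 deg C. After lysis, Ser473-phosphorylated Akt read by HTRF (ex 330 nm, em 615/665 nm) as the 665/615 ratio.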
Abeta rescue – compounds reversing amyloid beta toxicity in yeast; yeast expressing A-beta42, growth rescue, OD600, 48 h; response scale: 0% DMSO, 100% iron-clioquinol control; 410,000 compounds, 0.063% hits; AID 1347071; Potency, µM (series often up to 46.1 µM), hits mostly activators; further: nearly all actives have a fitted effect of over 55% in size
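Growth rescue measured by 600 nm absorbance after 48 h yeast culture at 30 C with compound. Values normalized between DMSO and an equimolar ferric chloride plus clioquinol control.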
FUS suppressor – FUS proteinopathy suppression in yeast | S. cerevisiae FUS-expressing, growth rescue, OD600, 24 h | Potency, µM (series often up to 76.6 µM), actives largely listed as activators | 390,000 compounds, 0.24% hits; further: nearly all actives have a fitted effect of over 55% in size
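Read-out: OD at 600 nm after 24hr at 30C, reporting rescue of FUS-induced yeast toxicity. Cells at OD 0.005 in galactose (2%) minimal medium; compounds tested in a dilution series; CP55940 titration from 92uM final as control.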
TDP-43 yeast inh – inhibitors of TDP-43 toxicity in yeast; TDP-43 expressing yeast growth rescue, BacTiter-Glo, 24 h; Potency, µM (highest dose often 46.1 µM), usual class: activators; 410,000 compounds, 1.8% hits; AID 652104; further: nearly all actives have a fitted effect of over 50% in size
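Yeast cells expressing TDP-43 under galactose induction are exposed to compounds for 24 hr at 30 deg C. BacTiter-Glo luminescence measures growth, so protective compounds score as activators.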
aSyn rescue – inhibitors of alpha-synuclein toxicity in yeast | 370,000 compounds, 0.14% hits | Yeast expressing alpha-synuclein, growth rescue, BacTiter-Glo, 24 h | AID 652106 | Potency, µM (doses to about 46.1 µM), hits mostly activators; further: nearly all actives have a fitted effect of over 65% in size
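Rescue of yeast growth: cells expressing toxic alpha-synuclein, induced in galactose at OD600 0.02, incubated with compound 24 h at 30 C. ATP luminescence quantified growth; inhibitors of toxicity appear as activators.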
Hits are given with their value; n = inactive; u = inconclusive; x = no result given. Unless noted, the call rests on the fitted dose curve; in most records, active means well fitted curve in the direction sought with a large enough effect; inconclusive means small, poorly fitted or top-dose-only effect, or another doubt; inactive means no such curve, though single readings can be large; an effect the other way counts as inactive or inconclusive.

SMILES	Akt phos inh	Abeta rescue	FUS suppressor	TDP-43 yeast inh	aSyn rescue
CN1C(=O)Cc2cc(S(=O)(=O)NCc3ccc(Cl)cc3)ccc21	x	n	n	u	x
Cc1cccc(N=C2NN=C(c3c(C)[nH]c4ccccc34)CS2)c1	n	n	11µM	n	n
CC(=O)OCC(=O)Nc1ccc(N=Nc2ccccc2)cc1	n	n	n	11µM	n
CCOC(=O)CNC(=O)c1ccc(Cl)s1	n	n	n	x	n
CC(=O)NC(O)C(=O)c1ccccc1 (configuration not stated)	-109.1%	n	n	u	n
Cc1nc(C)c(-c2ccc(SCc3ccc(Cl)cc3)nn2)s1	n	n	u	u	n
S=C(NCc1ccccc1)C(=S)NCc1ccccc1	n	8.91µM	n	n	n
CCC(C(=O)OCC(=O)Nc1ccc(SC(F)F)cc1)c1ccccc1 (configuration not stated)	n	u	n	10µM	n
CCOC(=O)c1ccc(NC(=O)C2CCCN(c3ncnc4onc(-c5ccc(F)cc5)c34)C2)cc1 (configuration not stated)	x	n	n	n	x
COc1ccc(C(O)c2nc(-c3cc4ccccc4o3)cs2)cc1 (configuration not stated)	n	n	n	n	u
Cc1ccccc1OCC(=O)NNC(=O)C1CCN(c2ncnc3sc(C)c(C)c23)CC1	n	n	n	n	n
Cc1c(Cl)cccc1NC(=S)NCCc1ccc(C(F)(F)F)cc1	n	u	n	14.1µM	n
CCOc1ccc(Nc2ncnc3c2nc2n3CCCC2)cc1	x	n	n	u	x
CCNc1nc(C#N)nc(N2CCCCC2)n1	x	x	x	x	n
CN(C)/C=C(\C#N)c1nc2ccccc2[nH]1	n	n	n	n	n
CCCOc1cccc(C(=O)N(Cc2ccccc2)C2CCS(=O)(=O)C2)c1 (configuration not stated)	n	n	n	n	n
Cc1ccc(-c2cnc3c(Nc4cccc(OC(F)(F)C(F)F)c4)nccn23)cc1	n	n	n	n	n
COc1ccc(-c2cn3nc(N4CCCC(C(=O)Nc5cc(C)cc(C)c5)C4)sc3n2)cc1 (configuration not stated)	x	n	u	n	x
CSc1nc(N)nc(SCC(=O)C23CC4CC(CC(C4)C2)C3)c1C#N	n	n	n	n	n
CC(=O)Nc1ccc(OCc2cccc([N+](=O)[O-])c2)cc1	n	n	n	u	n
Cc1c(Cl)cccc1NC(=O)CSc1nc(=O)[nH]c2c1CCCC2	x	n	n	n	x
Cc1ccc(C(=O)NC2CCc3ccccc3C2=O)cc1 (configuration not stated)	n	n	n	14.1µM	n
Cn1c(=O)c(Sc2ccccc2)c(O)c2ccccc21	n	n	n	13µM	n
CC(=O)Nc1cc(C(F)(F)F)ccc1OCCOc1ccccc1	n	n	n	13µM	n
Cc1c(C)n(CCC#N)c2ccc(Cl)cc12	n	n	x	12.6µM	n
SMILES	Akt phos inh	Abeta rescue	FUS suppressor	TDP-43 yeast inh	aSyn rescue
Cc1ccc(C(=O)c2cc3c(cc2[N+](=O)[O-])OCCO3)cc1	n	n	n	12.6µM	n
COc1ccc(C(=O)OCN2C(=O)c3ccccc3C2=O)cc1	n	n	n	10µM	u
COc1ccc(-c2ccc(=O)n(Cc3cccc([N+](=O)[O-])c3)n2)cc1	n	x	n	18µM	n
O=C(/C=C/c1cccs1)NC(=S)NNC(=O)Cc1cccs1	n	u	n	11.2µM	u
COc1ccc(N=Nc2ccc(O)c3ncccc23)cc1	n	n	n	u	u
Cc1ccc2[nH]c(CSc3nnc(NC(=O)COc4ccccc4C)s3)cc(=O)c2c1	x	n	n	n	x
CC1C(=O)N(Cc2cn(Cc3ccco3)nn2)CCS(=O)(=O)N1Cc1ccc(-c2ccc(Cl)c(Cl)c2)cc1 (configuration not stated)	n	n	u	35µM	u
COCCCNc1ccn2nc(-c3ccccc3)cc2n1	n	u	n	u	u
